Where “and” joins values, the source holds several entries; their conditions need not be identical. Equal entries are not always repeated. Inconclusive results are not listed. More than one record can exist for a structure, and the calls need not agree. Calls of active or inactive are those of the source. Rule for the calls, unless noted: active = hit-call score of the fitted dose curve at least 0.9, where 1 is the maximum; inactive = score below 0.9.
Legend:
[1] = read-out: Interleukin-1 alpha (IL1a), IL1A (gene 3552); test: BSK_LPS_IL1a: BioMAP Diversity Plus: LPS Assay for Interleukin-1 alpha (IL1a) Biomarker Activity (AID 2283080); settings: primary human HUVEC with PBMC; actives raise or lower the signal
How it was run: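 ELISA read-out of IL-1 alpha from a human primary vascular co-culture (endothelium plus PBMC) under LPS, sampled 24 hours post-dosing. Activity was fitted in both directions relative to DMSO controls.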

[2] = read-out: Monocyte Chemoattractant Protein-1 (MCP1), CCL2 (gene 6347); test: BSK_LPS_MCP1: BioMAP Diversity Plus: LPS Assay for Monocyte Chemoattractant Protein-1 (MCP1) Biomarker Activity (AID 2283081); settings: primary human HUVEC with PBMC; actives raise or lower the signal;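 for AC50: secreted MCP-1 protein quantified by ELISA in culture supernatant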
How it was run: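 Human endothelial–PBMC co-cultures were dosed with chemical, then LPS-driven MCP-1 levels were quantified by ELISA at 24 h. Activity in either direction was fitted versus DMSO negative control.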

[3] = BSK_LPS_PGE2: BioMAP Diversity Plus: LPS Assay for Prostaglandin E2 (PGE2) Biomarker Activity (AID 2283082); settings: primary human HUVEC with PBMC; actives raise or lower the signal;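 for AC50: secreted prostaglandin E2 measured by ELISA in LPS-stimulated co-culture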
How it was run: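 Endpoint derived from bidirectional curve fitting versus DMSO of ELISA-measured PGE2 in LPS-stimulated human primary vascular co-culture (HUVEC with PBMC) harvested at 24 h.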

[4] = read-out: Macrophage colony-stimulating factor (MCSF), CSF1 (gene 1435); test: BSK_LPS_MCSF: BioMAP Diversity Plus: LPS Assay for Macrophage colony-stimulating factor (MCSF) Biomarker Activity (AID 2283083); settings: primary human HUVEC with PBMC; actives raise or lower the signal
How it was run: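 ELISA readout of M-CSF after 24 h compound exposure in a human endothelial/PBMC co-culture. Activity, in either direction, is fitted relative to DMSO vehicle.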

[5] = read-out: Tissue Factor, F3 (gene 2152); test: BSK_LPS_TissueFactor: BioMAP Diversity Plus: LPS Assay for Tissue Factor Biomarker Activity (AID 2283084); settings: primary human HUVEC with PBMC; actives raise or lower the signal
How it was run: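 ELISA signal for cell-surface Tissue Factor (CD142) was read 24 h after compound dosing of an LPS-stimulated human endothelial–PBMC primary co-culture. Gain or loss of signal was scored relative to DMSO.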

[6] = read-out: Tumor necrosis factor (Homo sapiens) (UniProt P01375); test: BSK_LPS_TNFa: BioMAP Diversity Plus: LPS Assay for Tumour Necrosis Factor alpha (TNFa) Biomarker Activity (AID 2283085); settings: primary human HUVEC with PBMC; actives raise or lower the signal
How it was run: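 Primary human vascular co-culture of HUVEC and PBMC; TNFa ELISA 24 h after treatment, analysed as increase or decrease relative to DMSO control.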

[7] = read-out: Vascular cell adhesion molecule 1 (VCAM1), VCAM1 (gene 7412); test: BSK_LPS_VCAM1: BioMAP Diversity Plus: LPS Assay for Vascular cell adhesion molecule 1 (VCAM1) Biomarker Activity (AID 2283086); settings: primary human HUVEC with PBMC; actives raise or lower the signal
How it was run: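 Primary human vascular co-culture (umbilical vein endothelium plus PBMC) stimulated with LPS received chemical; 24 h later VCAM-1 was read by ELISA. Overt cytotoxicity was assessed by sulforhodamine B staining of parallel cultures at the same time point.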

[8] = read-out: CD38, CD38 (gene 952); test: BSK_SAg_CD38: BioMAP Diversity Plus: SAg Assay for CD38 Biomarker Activity (AID 2283087); settings: primary human HUVEC with PBMC; actives raise or lower the signal
How it was run: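 Fluorescence ELISA of cell-surface CD38 served as the read-out, with either increase or decrease fitted against DMSO controls. Cells were a human umbilical vein endothelium plus PBMC co-culture under SEB/TSST-1 stimulation, measured 24 h after dosing.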

[9] = read-out: CD40, CD40 (gene 958); test: BSK_SAg_CD40: BioMAP Diversity Plus: SAg Assay for CD40 Biomarker Activity (AID 2283088); settings: primary human HUVEC with PBMC; actives raise or lower the signal
How it was run: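 Compounds were dosed onto a human primary endothelial–PBMC co-culture, and after 24 h CD40 was quantified by ELISA using a fluorescence signal. Activity in either direction was fitted relative to DMSO.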

[10] = read-out: CD69, CD69 (gene 969); test: BSK_SAg_CD69: BioMAP Diversity Plus: SAg Assay for CD69 Biomarker Activity (AID 2283089); settings: primary human HUVEC with PBMC; actives raise or lower the signal;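 for AC50: cell surface CD69 protein quantified by ELISA with fluorescence detection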
How it was run: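 Values derive from bidirectional fitting relative to DMSO vehicle. Cells: umbilical vein endothelium plus peripheral blood mononuclear cells, treated 24 h before fluorescent ELISA for CD69.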

[11] = read-out: Monocyte Chemoattractant Protein-1 (MCP1), CCL2 (gene 6347); test: BSK_SAg_MCP1: BioMAP Diversity Plus: SAg Assay for Monocyte Chemoattractant Protein-1 (MCP1) Biomarker Activity (AID 2283090); settings: primary human HUVEC with PBMC; actives raise or lower the signal
How it was run: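 MCP-1 levels in the endothelial–PBMC SAg co-culture were quantified by ELISA at 24 h post-dosing; both increases and decreases versus DMSO scored. Cytotoxicity monitored by SRB total protein in parallel cultures.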

[12] = read-out: E-selectin (Homo sapiens) (UniProt P16581); test: BSK_SAg_Eselectin: BioMAP Diversity Plus: SAg Assay for Eselectin Biomarker Activity (AID 2283091); settings: primary human HUVEC with PBMC; actives raise or lower the signal
How it was run: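 Co-culture: HUVEC + PBMC. Dose compound; 24 h. ELISA for E-selectin. Bidirectional fit vs DMSO.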

[13] = read-out: Monokine induced gamma interferon (MIG), CXCL9 (gene 4283); test: BSK_SAg_MIG: BioMAP Diversity Plus: SAg Assay for Monokine induced gamma interferon (MIG) Biomarker Activity (AID 2283092); settings: primary human HUVEC with PBMC; actives raise or lower the signal
How it was run: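 Values reflect bidirectional fitting of ELISA-measured MIG against DMSO vehicle, taken 24 h after dosing of a co-culture of human umbilical vein endothelial cells and peripheral blood mononuclear cells.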

[14] = BSK_SAg_PBMCCytotoxicity: PBMC Cytotoxicity Assessment in the BioMAP Diversity Plus: SAg Assay (AID 2283093); settings: primary human HUVEC with PBMC;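 note: PBMC viability measured as Alamar Blue reduction fluorescence at 546/580 nm; fitted both ways against DMSO so a hit may be loss or gain of signal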;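 for AC50: PBMC superantigen activated with SEB plus TSST-1 one hour after compound addition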
How it was run: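 Compound added to 75,000 PBMC/well for 1 h; SEB and TSST-1 then added at 20 ng/mL final each; 90 h incubation; Alamar Blue 6 h; read 546/580 nm ex/em. Activity fitted bidirectionally relative to DMSO baseline.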

[15] = read-out: Interleukin-8 (IL8), CXCL8 (gene 3576); test: BSK_SAg_IL8: BioMAP Diversity Plus: SAg Assay for Interleukin-8 (IL8) Biomarker Activity (AID 2283094); settings: primary human HUVEC with PBMC; actives raise or lower the signal
How it was run: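 In this co-culture of human umbilical vein endothelium with peripheral blood mononuclear cells, IL-8 is assayed by ELISA at 24 h. DMSO serves as baseline for bidirectional curve fitting.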

[16] = BSK_SAg_Proliferation: Cell Proliferation Assessment in the BioMAP Diversity Plus: SAg Assay (AID 2283095); settings: primary human HUVEC with PBMC;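 note: relative cell number as total protein by SRB absorbance in sub-confluent culture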
How it was run: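 Readout is SRB-stained protein (560 nm) in a primary human HUVEC and PBMC co-culture; sub-confluent cultures are read at 96 h. Activity is fitted bidirectionally using DMSO as baseline.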

[17] = BSK_SAg_SRB: Viability Assessment in the BioMAP Diversity Plus: SAg Assay (AID 2283096); settings: primary human HUVEC with PBMC;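 note: cells read one day after compound addition; hits may be either gain or loss of signal compared with DMSO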
How it was run: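 Total protein by sulforhodamine B staining, 24 h after dosing, in HUVEC–PBMC co-culture; DMSO-referenced bidirectional fitting.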

[18] = target: human CYP2C9, CYP2C9 (gene 1559) (UniProt P11712); test: NVS_ADME_hCYP2C9: NovaScreen (NVS) CYP450-related Enzyme Activity (ADME) Assay for human CYP2C9 (AID 2283108; active = hit-call score of the fitted dose curve at least 0.9, where 1 is the maximum)
Sequence of human CYP2C9, CYP2C9 (gene 1559) (P11712 whole entry, looked up): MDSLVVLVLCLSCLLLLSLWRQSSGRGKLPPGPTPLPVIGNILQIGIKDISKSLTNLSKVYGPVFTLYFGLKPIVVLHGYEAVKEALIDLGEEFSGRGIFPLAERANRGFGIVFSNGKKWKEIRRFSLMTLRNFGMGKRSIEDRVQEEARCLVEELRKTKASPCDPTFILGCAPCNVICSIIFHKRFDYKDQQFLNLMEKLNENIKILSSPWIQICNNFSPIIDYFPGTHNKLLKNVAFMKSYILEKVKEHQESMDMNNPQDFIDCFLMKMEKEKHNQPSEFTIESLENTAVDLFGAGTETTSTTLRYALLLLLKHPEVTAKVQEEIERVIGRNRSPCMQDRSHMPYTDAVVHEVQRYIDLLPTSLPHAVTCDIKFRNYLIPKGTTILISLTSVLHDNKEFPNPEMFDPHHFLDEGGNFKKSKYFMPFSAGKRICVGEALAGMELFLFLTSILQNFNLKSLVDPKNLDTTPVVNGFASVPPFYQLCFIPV
How it was run: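 Fluorescence readout of CYP2C9 activity (SF9-expressed human enzyme) at 0.75 h. The primary screen used 10 uM in duplicate, with concentration-response follow-up for actives; acetonitrile was the negative control.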

[19] = target: human CYP19A1, CYP19A1 (gene 1588) (UniProt P11511); test: NVS_ADME_hCYP19A1: NovaScreen (NVS) CYP450-related Enzyme Activity (ADME) Assay for human CYP19A1 (AID 2283098; active = hit-call score of the fitted dose curve at least 0.9, where 1 is the maximum)
Sequence of human CYP19A1, CYP19A1 (gene 1588) (P11511 whole entry, looked up): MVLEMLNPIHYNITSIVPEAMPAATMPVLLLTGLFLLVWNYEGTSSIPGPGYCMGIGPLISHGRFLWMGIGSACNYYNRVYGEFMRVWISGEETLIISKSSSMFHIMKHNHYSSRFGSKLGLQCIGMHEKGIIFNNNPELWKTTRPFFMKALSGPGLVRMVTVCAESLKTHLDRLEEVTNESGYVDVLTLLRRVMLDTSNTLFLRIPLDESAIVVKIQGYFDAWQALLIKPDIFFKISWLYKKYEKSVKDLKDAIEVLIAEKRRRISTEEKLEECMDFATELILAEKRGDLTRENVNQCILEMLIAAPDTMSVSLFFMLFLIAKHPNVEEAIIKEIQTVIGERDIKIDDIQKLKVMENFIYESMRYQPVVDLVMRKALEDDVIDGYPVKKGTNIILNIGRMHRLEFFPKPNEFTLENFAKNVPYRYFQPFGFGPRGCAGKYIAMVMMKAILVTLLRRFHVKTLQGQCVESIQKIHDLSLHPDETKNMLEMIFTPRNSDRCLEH
How it was run: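 Biochem, cell-free; recombinant enzyme + specific substrate; fluorescence intensity at 0.5 h post-dose; 10 uM duplicate primary, conc. series for actives; acetonitrile = negative control/baseline; positive and negative controls on every plate.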

Measured: AC50

Sequence of E-selectin (Homo sapiens) (P16581 whole entry, looked up): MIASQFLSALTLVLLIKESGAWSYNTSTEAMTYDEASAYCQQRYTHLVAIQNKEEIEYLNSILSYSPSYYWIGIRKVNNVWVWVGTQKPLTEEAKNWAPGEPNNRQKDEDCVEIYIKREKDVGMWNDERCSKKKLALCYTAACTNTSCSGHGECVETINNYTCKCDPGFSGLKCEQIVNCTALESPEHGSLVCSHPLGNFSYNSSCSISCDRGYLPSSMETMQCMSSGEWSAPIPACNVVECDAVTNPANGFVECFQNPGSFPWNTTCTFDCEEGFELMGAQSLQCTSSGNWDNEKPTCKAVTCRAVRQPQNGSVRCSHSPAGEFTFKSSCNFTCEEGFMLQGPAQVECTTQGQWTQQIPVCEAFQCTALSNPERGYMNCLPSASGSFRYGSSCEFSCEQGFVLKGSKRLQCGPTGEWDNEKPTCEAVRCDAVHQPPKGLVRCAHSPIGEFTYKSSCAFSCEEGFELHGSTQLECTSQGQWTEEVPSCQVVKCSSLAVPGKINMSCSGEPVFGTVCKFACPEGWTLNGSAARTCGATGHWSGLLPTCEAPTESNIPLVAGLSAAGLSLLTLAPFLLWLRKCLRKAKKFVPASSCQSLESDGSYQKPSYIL
Sequence of Tumor necrosis factor (Homo sapiens) (P01375 whole entry, looked up): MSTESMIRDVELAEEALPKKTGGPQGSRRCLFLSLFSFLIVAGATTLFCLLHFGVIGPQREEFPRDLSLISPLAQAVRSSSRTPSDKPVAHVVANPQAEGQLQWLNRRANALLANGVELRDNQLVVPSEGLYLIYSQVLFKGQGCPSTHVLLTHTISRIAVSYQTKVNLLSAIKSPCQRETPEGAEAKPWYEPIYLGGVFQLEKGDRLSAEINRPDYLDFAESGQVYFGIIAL

C=CC=CC=CCCCCC
active: [16] 6.71 µM
not listed: [18] | [19]
inactive: all other assays above

CN1C(=O)N(C)C(O)C1O (stereo unspecified)
not listed: [18] | [19]
inactive: all other assays above

CCOc1nc(F)cc2nc(S(=O)(=O)Nc3c(Cl)cccc3C(=O)OC)nn12
not listed: [18] | [19]
inactive: all other assays above

O=C(Cl)c1cc(C(=O)Cl)cc(C(=O)Cl)c1
inactive: [3]
active: [1] 31 µM | [2] 29.9 µM | [4] 31.1 µM | [5] 33000 nM | [6] 36.7 µM | [7] 27.8 µM | [8] 28.9 µM | [9] 30.3 µM | [10] 31.9 µM | [11] 29.1 µM | [12] 36.6 µM | [13] 34.2 µM | [14] 12.6 µM | [15] 20 µM | [16] 12.7 µM | [17] 30.7 µM

CO[Si](OC)(OC)c1ccccc1
not listed: [18] | [19]
inactive: all other assays above

CC(C)(c1cc(Br)c(OCCO)c(Br)c1)c1cc(Br)c(OCCO)c(Br)c1
active: [3] 121 nM | [7] 16.2 µM | [8] 5.1 µM | [9] 13.3 µM | [10] 2.31 µM | [12] 1.44 µM | [16] 0.479 µM | [18] 0.879 µM
not listed: [19]
inactive: all other assays above

CCO[Si](CCCN=C=O)(OCC)OCC
not listed: [18] | [19]
inactive: all other assays above

c1ccc2c(c1)ccc1cc3c(ccc4ccccc43)cc12
active: [5] 34.2 nM
inactive: [1] | [2] | [3] | [4] | [5] | [6] | [7] | [8] | [9] | [10] | [11] | [12] | [13] | [14] | [15] | [16] | [17]

CC(CC=O)CCCC(C)(C)O (stereo unspecified)
inactive: [19]

Nc1ccc(N)c(Cl)c1
active: [1] 4.62 µM and 33.4 µM | [2] 32.7 µM and 32.2 µM | [3] 20 µM and 13 µM | [4] 8.8 µM and 15.4 µM | [5] 3.97 µM and 3.44 µM | [6] 11.6 µM | [7] 5.43 µM and 5.78 µM | [8] 15.9 µM | [9] 26.4 µM and 21.7 µM | [10] 22.9 µM and 18.4 µM | [11] 30.8 µM and 31.3 µM | [12] 19.4 µM and 22.2 µM | [13] 30.4 µM and 31.3 µM | [14] 16.4 µM and 15.4 µM | [15] 30.8 µM | [16] 14.8 µM and 12.7 µM | [17] 27.7 µM
inactive: [6] | [15]

COCc1c(C(C)C)nc(C(C)C)c(/C=C/[C@@H](O)C[C@@H](O)CC(=O)O)c1-c1ccc(F)cc1
active: [1] 0.00777 µM | [5] 7.78 nM | [9] 0.126 µM | [10] 0.0293 µM | [12] 0.0215 µM | [15] 0.00783 µM | [16] 0.0185 µM | [17] 0.0355 µM
not listed: [8] | [18] | [19]
inactive: all other assays above

O=C(Nc1ccccc1SSc1ccccc1NC(=O)c1ccccc1)c1ccccc1
active: [1] 2.65 µM | [4] 5.44 µM | [6] 5.18 µM | [7] 9.83 µM | [8] 5.21 µM | [9] 8.91 µM | [10] 2.01 µM | [14] 2.78 µM | [15] 6.04 µM | [16] 3.19 µM
inactive: [2] | [3] | [5] | [11] | [12] | [13] | [17]
